Drawing on PubChem BioAssay (NCATS), this text covers outcome and Potency for seven molecules.

Values joined by “and” are separate entries in the source; they are usually repeats but may differ in a detail not shown here. Equal entries are not always repeated. Inconclusive results are not listed. Active and inactive are the calls of the source. Unless noted, calls follow the shape of the dose curve; as a rule, active = well fitted curve in the direction sought with a large enough effect; inconclusive = small, poorly fitted or top-dose-only effect, or another doubt; inactive = no such curve, though single readings can be large; an effect the other way counts as inactive or inconclusive.

A short description of experiment [1]: Cytometric Cell-Based qHTS for Inhibitors of the mTORC1 Signaling Pathway in MEF (Tsc2-/-, p53-/-) Cells (AID 2660).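 Also: Tsc2 and p53 null MEFs carrying empty vector with compound for 24 h; percent of cells above a phospho-rpS6 to PI ratio cutoff in each well; series mostly up to about 38 µM.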 The method, boiled down: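 Immunofluorescence qHTS of rpS6 Ser235/236 phosphorylation: MEFs (Tsc2-/-, p53-/-) treated 24 h, 37 C, in DMEM + 10% FBS. Alexa-488 signal normalized to PI count, referenced to rapamycin (7.5 nM) and DMSO; PI cell number recorded for viability.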
(In general: Quantitative high-throughput screening tests each substance at several concentrations.)

The nature of experiment [2]: High Content Imaging Cell-Based qHTS for Inhibitors of the mTORC1 Signaling Pathway in MEF (Tsc2-/-, p53-/-) Cells (AID 2666).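 Also: percent of cells scored positive for phospho-rpS6 Ser235/236 immunostaining by imaging.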 In a few lines:
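Cells were plated, dosed with compound after 24 hrs, and incubated another 24 hrs at 37 degree Celsius. Fixed cells were immunostained for phospho-rpS6 Ser235/236 and counterstained, and the normalized signal was scored as % active cells against rapamycin and DMSO controls.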

Experiment [3] can be described thus: High Content Imaging Cell-Based qHTS for Inhibitors of the mTORC1 Signaling Pathway in MEF Cells (AID 2667).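 Also: Tsc2-/- p53-/- MEFs stably re-expressing wild-type Tsc2 exposed 24 h; series mostly up to about 38 µM.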 The method, boiled down:
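Immunofluorescence for rpS6 phosphorylation in MEFs of Tsc2-/-, p53-/- background rescued with WT Tsc2. Compound exposure lasted 24 hrs. Inhibition was scored against rapamycin-treated control wells.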

A short description of experiment [4]: Cytometry Cell-Based qHTS for Inhibitors of the mTORC1 Signaling Pathway in MEF cells (AID 2668).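 Also: Tsc2-/- p53-/- mouse embryonic fibroblasts stably re-expressing wild-type Tsc2; percent cells positive for phospho-rpS6 Ser235/236 relative to propidium iodide stain; series mostly up to about 38 µM.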 The method, boiled down:
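In MEFs grown in DMEM + 10% FBS, a 24 hrs compound exposure preceded imaging of phospho-rpS6 Ser235/236 by laser-scanning cytometry.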

The target of experiment [5] is DNA polymerase III PolC-type (Bacillus subtilis (strain 168)) (UniProt P13267). Description: qHTS Validation Assay for the Inhibitors of DNA Replication in Gram-Positive Bacteria (AID 485295). Also: potency is read from the fitted curve at half-maximal effect. The method, boiled down:
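Inhibition of DNA synthesis by the reconstituted PolC holoenzyme, monitored through PicoGreen staining of dsDNA formed from ssM13Gori, dNTPs and NTPs, with compound preincubation and room-temperature reaction.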

The target in experiment [6] is Tumor susceptibility gene 101 protein (Homo sapiens) (UniProt Q99816). Description: qHTS Validation Assay for Iinhibitors of HIV-1 Budding by Blocking the Interaction of PTAP/TSG101 (AID 485342; calls by dose curve). In a few lines:
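Compound wells held the Tsg101 binding domain (10 uM) and a FITC-conjugated PTAP peptide (50 nM) in buffer at pH 7.5 containing 0.15 M NaCl and 0.01% Tween 20; polarization was recorded after 20 min, r.t.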

The nature of experiment [7]: qHTS Validation Assay to Find Inhibitors of Chronic Active B-Cell Receptor Signaling (AID 485345; active = well fitted curve in the direction sought with a large enough effect in the main read-out, with a control signal flat, not every such curve was filed as active). The method, boiled down: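 Read-out: ratio of filter-corrected green (IkappaBalpha fusion) to red (native) luciferase signal in doxycycline-induced TMD8 cells after 4 h at 37C. Titration spanned 46 uM–3 nM; Data were normalised to basal cells and 10 uM MG-132 wells.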
Experiment [8] concerns the target Beta-2 adrenergic receptor (Homo sapiens) (UniProt P07550). Description: qHTS validation assay of beta-arrestin-biased ligands of beta2-adrenergic receptor (AID 485366). The method, boiled down:
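Arrestin-recruitment (Tango) reporter: ligand-bound beta2-AR recruits beta-arrestin, releasing tTA, which upregulates luciferase. Titrations of up to 46 microM incubated 18 hr at 37 degrees C before luminescent readout.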

Experiment [9] addresses ATP-dependent 6-phosphofructokinase (Trypanosoma brucei brucei) (UniProt O15648). Description: qHTS Validation Assay to Find Inhibitors of T. brucei phosphofructokinase (AID 485368). Also: potency is read from the fitted curve at half-maximal effect. In a few lines: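 Steps: substrate mix (0.5 mM F6P, 0.1 mM ATP, MgCl2, TEA pH 8.0); compound; 1.25 nM T. brucei PFK; 45 min RT; ATP depletion 10 min; ADP-to-ATP detection 10 min; luminescence read; curve fitting and classification.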

Experiment [10] addresses Thioredoxin reductase 1, cytoplasmic (Rattus norvegicus) (UniProt O89049). Description: qHTS Assay for Substrates of Mammalian Selenoprotein Thioredoxin Reductase 1 (TrxR1) (AID 488772).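 Also: NADPH fluorescence in the first read after selenite addition and not the 8 min delta; series mostly up to about 57 µM; a drop in NADPH fluorescence below the no-compound background marks a TrxR1 substrate.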 In a few lines:
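Quantitative HTS in Tris-HCl buffer at pH 7.5 with EDTA and Tween-20, using rat TrxR1, 400 uM NADPH and 400 uM selenite (final). A fall in initial NADPH fluorescence relative to background marked substrate behaviour.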

The target is the same in experiment [11]. Description: qHTS Assay for Inhibitors of Mammalian Selenoprotein Thioredoxin Reductase 1 (TrxR1) (AID 488773). Also: nearly all actives have a fitted effect of over 40% in size. Also: potency is read from the fitted curve at half-maximal effect. To be noted: Potency: inhibition. In a few lines:
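Steps: enzyme (90 nM) plus NADPH (400 uM final), 5 min at ~22 deg C; compound added, 15 min; selenite (400 uM final) added; fluorescence followed for 8 min. Concentration-response curves derived from the normalized delta values.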

In experiment [12] the target is Flap endonuclease 1 (Homo sapiens) (UniProt P39748). Description: qHTS Validation Assay for the Inhibitors of Human Flap endonuclease 1 (FEN1) (AID 488816). Also: potency is read from the fitted curve at half-maximal effect. The method, boiled down: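 Readings taken at 0 and 15 min after starting the reaction with 50 nM (final) substrate supplied the signal. Compounds had first sat with 10 nM FEN1 reagent for 15 min at room temperature. Values come from Hill-equation concentration-response fits.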
Chain of Flap endonuclease 1 (Homo sapiens) (P39748 whole entry, looked up): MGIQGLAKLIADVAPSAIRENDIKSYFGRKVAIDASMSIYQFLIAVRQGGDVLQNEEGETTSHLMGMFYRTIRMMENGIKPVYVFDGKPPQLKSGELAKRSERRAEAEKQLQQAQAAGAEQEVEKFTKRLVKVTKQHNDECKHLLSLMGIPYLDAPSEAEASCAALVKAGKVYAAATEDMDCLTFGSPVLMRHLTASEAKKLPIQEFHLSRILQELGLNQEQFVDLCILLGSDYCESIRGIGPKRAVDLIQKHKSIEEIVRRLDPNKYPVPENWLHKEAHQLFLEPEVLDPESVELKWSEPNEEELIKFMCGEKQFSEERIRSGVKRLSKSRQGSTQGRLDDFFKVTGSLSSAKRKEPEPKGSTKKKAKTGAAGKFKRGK

For experiment [13], the target named is M-phase phosphoprotein 8 (Homo sapiens) (UniProt Q99549). Description: qHTS Validation Assay for Inhibitors for MPP8 Chromodomain Interactions with Methylated Histone Tails (AID 488949). Also: nearly all actives have a fitted effect of over 55% in size. Also: potency is read from the fitted curve at half-maximal effect. The method, boiled down: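 Chemiluminescent proximity assay: histidine-tag capture via nickel acceptor beads, biotin peptide via streptavidin donor beads. Protein and peptide each at 50 nM, pH 7.4, with 30 min incubations at room temperature for complex formation, compound exposure and bead binding.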
Chain of M-phase phosphoprotein 8 (Homo sapiens) (Q99549 whole entry, looked up): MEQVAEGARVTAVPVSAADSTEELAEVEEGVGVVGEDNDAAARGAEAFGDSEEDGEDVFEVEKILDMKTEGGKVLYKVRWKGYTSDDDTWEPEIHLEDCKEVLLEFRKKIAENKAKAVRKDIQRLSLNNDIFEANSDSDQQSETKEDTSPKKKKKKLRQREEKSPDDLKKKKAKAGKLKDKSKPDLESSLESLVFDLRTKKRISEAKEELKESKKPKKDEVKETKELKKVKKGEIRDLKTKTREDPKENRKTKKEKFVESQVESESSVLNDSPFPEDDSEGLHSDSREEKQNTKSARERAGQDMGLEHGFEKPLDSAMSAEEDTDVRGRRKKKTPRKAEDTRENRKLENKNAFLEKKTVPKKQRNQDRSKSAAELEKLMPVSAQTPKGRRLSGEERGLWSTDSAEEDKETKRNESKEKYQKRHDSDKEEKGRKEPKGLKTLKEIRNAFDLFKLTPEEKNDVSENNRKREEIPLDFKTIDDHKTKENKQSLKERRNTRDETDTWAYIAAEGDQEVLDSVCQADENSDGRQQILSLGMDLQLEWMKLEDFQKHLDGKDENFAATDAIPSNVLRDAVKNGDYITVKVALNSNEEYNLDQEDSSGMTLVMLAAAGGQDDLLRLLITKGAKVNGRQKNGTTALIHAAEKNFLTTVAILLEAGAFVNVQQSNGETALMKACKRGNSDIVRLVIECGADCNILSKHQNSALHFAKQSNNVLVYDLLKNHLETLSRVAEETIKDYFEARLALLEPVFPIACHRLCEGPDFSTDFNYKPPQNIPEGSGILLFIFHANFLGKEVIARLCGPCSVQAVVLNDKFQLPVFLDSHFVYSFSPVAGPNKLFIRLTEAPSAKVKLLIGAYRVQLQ

In experiment [14] the target is Ferritin light chain (Equus caballus) (UniProt P02791). Description: qHTS Validation Assay for Identification of Novel General Anesthetics (AID 2323). Also: series mostly up to about 77 µM. In a few lines:
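Normalized fluorescence response, scaled between free 1-AMA and 1-AMA/apoferritin complex, fitted to a four-parameter Hill equation for concentration-effect values. Binding mix: 10 uM horse-spleen apoferritin, 50% saturated 1-AMA in PBS; read 380/535 nm after 10 min.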

Experiment [15] has as its target ATP-dependent DNA helicase Q1 (Homo sapiens) (UniProt P46063). Description: qHTS Validation Assay for Inhibitors of RecQ-Like Dna Helicase 1 (RECQ1) (AID 2353). The method, boiled down:
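50 nM RECQ1T1 preincubated 15 min with compound in Tris pH 8.0 buffer with MgCl2, DTT, Tween-20 and 2.5 ug/ml poly(dI-dC); started with 200 nM TAMRA/BHQ-2 forked duplex and 2 mM ATP. Unwinding read as fluorescence (525/598 nm), two reads 2 h apart.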

Experiment [16] can be described thus: Validation screen for small molecules that induce DNA re-replication in MCF 10A normal breast cells (AID 463097). Also: nearly all actives have a fitted effect of over 60% in size. The method, boiled down: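 Following 48 hr compound incubation (37 C, 5% CO2), MCF 10A cells receive Hoechst for 40 min at 37 C. Nuclei are then scanned (excitation 405 nm, emission 500-530 nm) for total fluorescence intensity.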
Experiment [17] can be described thus: Quantitative high throughput screen for delayed death inhibitors of the malarial parasite plastid, 96 hour incubation (AID 488745).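 Also: luciferase-expressing P. falciparum in erythrocytes at 2% hematocrit and 0.1% parasitemia; series mostly up to about 29 µM; nearly all actives have a fitted effect of over 70% in size.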 The method, boiled down: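 Infected erythrocytes were added to compound in Albumax-supplemented RPMI 1640 at 0.1% parasitemia and 2% hematocrit (final), incubated 96 h at 37 C under 5% CO2, then luciferase reagent was added and luminescence measured.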

A short description of experiment [18]: Quantitative high throughput screen for delayed death inhibitors of the malarial parasite plastid, 48 hour incubation (AID 488752). Also: nearly all actives have a fitted effect of over 65% in size. The method, boiled down:
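Readout is firefly luciferase luminescence from a reporter integrated into the parasite genome, with lower signal taken as inhibited growth. Infected red cells (0.1% parasitemia, 2% hematocrit final) are cultured with compound for one 48 h cycle at 37 C.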

In experiment [19] the target is RecQ-like DNA helicase BLM (Homo sapiens) (UniProt P54132). Description: qHTS Validation Assay for Inhibitors of Bloom's syndrome helicase (BLM) (AID 2364). In a few lines: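 Forked 20-bp duplex substrate (200 nM, TAMRA/BHQ-2) plus 2 mM ATP added after 15 min compound preincubation with 50 nM enzyme, pH 8.0, poly(dI-dC) 2.5 ug/ml. Strand separation followed by fluorescence (525/598 nm) over 2 h, normalized to enzyme-free and DMSO controls.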

For experiment [20], the target named is Ubiquitin carboxyl-terminal hydrolase 2 (Homo sapiens) (UniProt O75604). Description: qHTS Validation Assay for Inhibitors of Ubiquitin-specific Protease USP2a Using CHOP2 as the Reporter (AID 463106). Also: potency is read from the fitted curve at half-maximal effect. In a few lines: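 10nM USP2 core + cpd, 30min RT; add 25nM Ub-CHOP2/25nM substrate; 60min RT; FI 485/531nm. Buffer Tris pH 8.0, CaCl2, BME, CHAPS. Norm. to NEM = 100% inhibition; time-zero read flags fluorescent artifacts.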

Chain of Beta-2 adrenergic receptor (Homo sapiens) (P07550 whole entry, looked up): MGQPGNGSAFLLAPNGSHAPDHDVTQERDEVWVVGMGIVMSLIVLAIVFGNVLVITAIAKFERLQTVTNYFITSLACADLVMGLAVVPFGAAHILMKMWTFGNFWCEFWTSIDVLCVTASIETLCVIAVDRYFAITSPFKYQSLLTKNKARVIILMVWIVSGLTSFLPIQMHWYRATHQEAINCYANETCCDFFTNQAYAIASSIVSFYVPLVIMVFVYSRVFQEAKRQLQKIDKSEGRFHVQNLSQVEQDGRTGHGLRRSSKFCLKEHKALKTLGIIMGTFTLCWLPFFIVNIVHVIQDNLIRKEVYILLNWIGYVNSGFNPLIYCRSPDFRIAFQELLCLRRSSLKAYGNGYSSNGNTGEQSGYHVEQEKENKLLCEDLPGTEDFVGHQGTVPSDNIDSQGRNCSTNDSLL
Chain of Tumor susceptibility gene 101 protein (Homo sapiens) (Q99816 whole entry, looked up, the tested form may be a part): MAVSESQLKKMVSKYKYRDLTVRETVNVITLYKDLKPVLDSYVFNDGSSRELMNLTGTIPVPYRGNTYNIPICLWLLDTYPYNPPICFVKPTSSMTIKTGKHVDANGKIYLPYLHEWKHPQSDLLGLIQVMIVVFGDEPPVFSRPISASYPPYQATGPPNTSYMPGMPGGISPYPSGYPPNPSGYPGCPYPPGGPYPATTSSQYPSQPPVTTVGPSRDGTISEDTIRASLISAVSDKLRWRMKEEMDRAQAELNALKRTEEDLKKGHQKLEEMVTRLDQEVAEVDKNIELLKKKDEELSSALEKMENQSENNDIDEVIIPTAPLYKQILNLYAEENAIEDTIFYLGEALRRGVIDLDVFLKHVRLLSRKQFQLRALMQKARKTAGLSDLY
Chain of ATP-dependent DNA helicase Q1 (Homo sapiens) (P46063 whole entry, looked up): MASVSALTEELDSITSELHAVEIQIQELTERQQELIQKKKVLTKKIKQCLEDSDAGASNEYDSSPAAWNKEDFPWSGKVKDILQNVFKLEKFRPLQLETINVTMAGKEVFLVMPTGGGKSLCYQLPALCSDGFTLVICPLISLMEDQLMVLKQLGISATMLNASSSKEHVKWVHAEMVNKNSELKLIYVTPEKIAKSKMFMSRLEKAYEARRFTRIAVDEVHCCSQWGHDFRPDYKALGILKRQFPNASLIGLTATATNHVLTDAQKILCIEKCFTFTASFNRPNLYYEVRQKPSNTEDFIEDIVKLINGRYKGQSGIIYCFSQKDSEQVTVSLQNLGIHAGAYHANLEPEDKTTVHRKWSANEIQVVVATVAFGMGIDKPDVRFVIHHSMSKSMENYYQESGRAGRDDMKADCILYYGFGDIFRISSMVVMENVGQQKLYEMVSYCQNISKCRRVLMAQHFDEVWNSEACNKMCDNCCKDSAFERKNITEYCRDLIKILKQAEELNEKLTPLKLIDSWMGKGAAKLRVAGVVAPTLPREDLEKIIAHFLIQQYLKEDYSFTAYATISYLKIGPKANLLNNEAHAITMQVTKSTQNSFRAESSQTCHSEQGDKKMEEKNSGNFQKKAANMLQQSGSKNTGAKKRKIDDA
Chain of DNA polymerase III PolC-type (Bacillus subtilis (strain 168)) (P13267 whole entry, looked up): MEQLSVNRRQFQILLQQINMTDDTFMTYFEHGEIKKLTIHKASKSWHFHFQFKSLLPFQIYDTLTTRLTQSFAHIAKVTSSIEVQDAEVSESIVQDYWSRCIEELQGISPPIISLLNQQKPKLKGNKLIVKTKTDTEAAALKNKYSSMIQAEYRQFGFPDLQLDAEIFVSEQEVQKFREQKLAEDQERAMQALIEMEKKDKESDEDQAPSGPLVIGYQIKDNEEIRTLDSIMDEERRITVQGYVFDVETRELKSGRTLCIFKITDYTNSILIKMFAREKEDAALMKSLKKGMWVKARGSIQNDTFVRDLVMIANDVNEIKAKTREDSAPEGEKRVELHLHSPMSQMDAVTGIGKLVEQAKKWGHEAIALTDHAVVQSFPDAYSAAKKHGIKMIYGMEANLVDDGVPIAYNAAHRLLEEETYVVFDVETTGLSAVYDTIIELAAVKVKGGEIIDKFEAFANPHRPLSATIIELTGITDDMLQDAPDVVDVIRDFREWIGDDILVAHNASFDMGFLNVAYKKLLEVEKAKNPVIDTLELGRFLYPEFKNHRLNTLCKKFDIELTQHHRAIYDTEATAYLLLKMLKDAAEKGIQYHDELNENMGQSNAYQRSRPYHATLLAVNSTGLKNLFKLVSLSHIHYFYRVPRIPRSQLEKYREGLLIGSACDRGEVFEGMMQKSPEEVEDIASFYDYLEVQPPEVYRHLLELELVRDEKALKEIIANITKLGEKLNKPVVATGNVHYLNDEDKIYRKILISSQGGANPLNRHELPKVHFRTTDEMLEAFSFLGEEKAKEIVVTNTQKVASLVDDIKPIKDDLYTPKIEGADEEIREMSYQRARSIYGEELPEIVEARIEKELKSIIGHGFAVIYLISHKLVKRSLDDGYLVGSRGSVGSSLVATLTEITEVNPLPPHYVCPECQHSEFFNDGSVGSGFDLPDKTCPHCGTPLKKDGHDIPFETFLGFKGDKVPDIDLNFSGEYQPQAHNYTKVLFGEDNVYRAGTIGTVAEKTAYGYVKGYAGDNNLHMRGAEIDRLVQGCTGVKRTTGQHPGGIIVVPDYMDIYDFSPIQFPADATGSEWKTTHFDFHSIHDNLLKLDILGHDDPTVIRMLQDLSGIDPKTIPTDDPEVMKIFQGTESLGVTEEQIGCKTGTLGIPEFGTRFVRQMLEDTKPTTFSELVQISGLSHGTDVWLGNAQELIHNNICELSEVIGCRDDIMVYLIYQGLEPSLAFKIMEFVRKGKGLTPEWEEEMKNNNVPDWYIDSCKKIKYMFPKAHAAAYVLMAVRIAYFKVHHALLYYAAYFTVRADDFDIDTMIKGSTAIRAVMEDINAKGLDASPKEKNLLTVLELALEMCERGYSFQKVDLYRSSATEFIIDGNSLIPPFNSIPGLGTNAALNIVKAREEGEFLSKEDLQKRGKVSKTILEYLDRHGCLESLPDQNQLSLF
Chain of ATP-dependent 6-phosphofructokinase (Trypanosoma brucei brucei) (O15648 whole entry, looked up): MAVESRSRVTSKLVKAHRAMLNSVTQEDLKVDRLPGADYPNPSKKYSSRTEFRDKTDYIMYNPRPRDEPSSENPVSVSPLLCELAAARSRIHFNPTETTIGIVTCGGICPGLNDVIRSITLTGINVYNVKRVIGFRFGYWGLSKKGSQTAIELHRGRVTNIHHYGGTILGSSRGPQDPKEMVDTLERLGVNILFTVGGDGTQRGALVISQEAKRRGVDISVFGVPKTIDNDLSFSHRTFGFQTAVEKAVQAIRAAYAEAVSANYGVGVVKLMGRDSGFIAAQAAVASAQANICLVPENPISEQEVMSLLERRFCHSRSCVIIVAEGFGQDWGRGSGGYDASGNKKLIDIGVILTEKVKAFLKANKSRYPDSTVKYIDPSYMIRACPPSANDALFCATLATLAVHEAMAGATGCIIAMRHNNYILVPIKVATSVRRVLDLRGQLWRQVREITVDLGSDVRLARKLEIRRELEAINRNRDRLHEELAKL
Chain of Ferritin light chain (Equus caballus) (P02791 2-175 limits assumed): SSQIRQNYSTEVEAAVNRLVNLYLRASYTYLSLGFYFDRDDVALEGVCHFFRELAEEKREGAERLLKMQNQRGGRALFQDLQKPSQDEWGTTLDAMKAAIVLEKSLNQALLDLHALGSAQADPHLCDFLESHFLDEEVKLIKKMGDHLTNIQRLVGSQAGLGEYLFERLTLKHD

For `C[C@H]1c2cccc(O)c2C(O)=C2C(=O)[C@]3(O)C(O)=C(C(N)=O)C(=O)[C@@H](N(C)C)[C@@H]3[C@@H](O)[C@@H]21`, the call in experiment [1], in experiment [6], in [8] and in [10] was inactive. For the same molecule, the Potency entry in experiment [2], in experiment [3], in experiment [4], in experiment [5], in experiment [7] and in experiment [9] was “inactive” each time. In addition, the Potency entry in experiment [11] and in experiment [13] was “inactive” each time. The Potency in [12] was 23.8 µM (active).
`O=C1Cc2cc(CCN3CCN(c4nsc5ccccc45)CC3)c(Cl)cc2N1`: the Potency result in [2], in [4], in experiment [5], in experiment [9], in [11] and in experiment [12] was “inactive” in each case. Also, the Potency result in experiment [13] is “inactive”. Besides, the molecule was called inactive in experiment [6], in experiment [8] and in experiment [10].
For the molecule `C[C@](N)(Cc1ccc(O)c(O)c1)C(=O)O`, the Potency result in experiment [14], in experiment [15], in experiment [16], in experiment [5], in experiment [7] and in experiment [17] was “inactive” throughout. For the same molecule, the Potency entry in experiment [18] was “inactive”. Also, the molecule was classed as inactive in experiment [6], in experiment [8] and in experiment [10]. Also, the Potency in experiment [9] is 9.53 µM (active); in experiment [11], 3.77 µM (active); in experiment [12] it was 0.844 µM (active); in [13], 1.89 µM (active).
Take `CCN1CCCC1CNC(=O)c1cc(S(=O)(=O)CC)c(N)cc1OC` (centres undefined): the outcome in experiment [1], in [6], in [8] and in experiment [10] was inactive. Moreover, the Potency result in experiment [2], in experiment [3], in experiment [4], in experiment [5], in [7] and in experiment [9] was “inactive” each time. Further, the Potency result in experiment [11], in experiment [12] and in experiment [13] was “inactive” in each case.
In the case of `OCCN1CCN(CCCN2c3ccccc3Sc3ccc(C(F)(F)F)cc32)CC1`, the Potency entry in experiment [15], in [19], in experiment [5], in experiment [11] and in experiment [12] was “inactive” each time. Further, the outcome in [6], in experiment [8] and in [10] was inactive.
In the case of `O=c1c(-c2ccc(O)cc2)coc2cc(O)cc(O)c12`, the Potency entry in [15], in experiment [2], in experiment [4], in experiment [16], in experiment [5] and in [9] was “inactive” throughout. The Potency result in experiment [11], in [12] and in experiment [13] was “inactive” throughout. In addition, the result in [1], in experiment [6], in [8] and in [10] was inactive.
As for `Cc1ccc(C(=O)Nc2ccc(S(=O)(=O)O)c3cc(S(=O)(=O)O)cc(S(=O)(=O)O)c23)cc1NC(=O)c1cccc(NC(=O)Nc2cccc(C(=O)Nc3cc(C(=O)Nc4ccc(S(=O)(=O)O)c5cc(S(=O)(=O)O)cc(S(=O)(=O)O)c45)ccc3C)c2)c1`, the Potency result in experiment [14], in [19], in experiment [2], in experiment [3], in experiment [4] and in [16] was “inactive” each time. The Potency entry in experiment [7], in [17], in experiment [18] and in experiment [11] was “inactive” throughout. The result in [1], in experiment [8] and in [10] was inactive. Further, the Potency in experiment [20] is 3.29 µM (active); in experiment [5], 7.52 µM (active); in [9], 0.675 µM (active); in experiment [12], 0.336 µM (active); in experiment [13], 8.91 µM (active) and 1.89 µM (active).
